Experimental data taken from PubChem BioAssay.
Activity calls are given as the source filed them. Unless noted, how the calls were made is not given here.

Tests used:
[1] = test system: Wnt5a (protein binding on small-molecule microarray); assay: Wnt5a binders on small-molecule microarray, primary screen, biophysical, 635/667 nm fluorescence (AID 1142); details: 635 nm fluorescence, higher = more signal;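 further: fluorescence read at 667 nm with signal to noise per printed feature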
[2] = cell viability in Huh7 cells, primary screen, cytotoxicity control for HCV replication inhibitor project, CellTiter-Glo luminescence, basal, 48 h (AID 1143); details: Huh7 HCV replicon, higher = more signal, called active from +8 up or from −8 down;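 further: Huh7 hepatoma cells carrying a hepatitis C replication reporter with no stimulus; test concentration not given here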
[3] = P. aeruginosa biofilm formation inhibitors, primary screen, PAO1 strain, BacTiter-Glo luminescence, LB-PBS (AID 1144); details: 12 h, higher = more signal
[4] = CREB reporter modulators without forskolin, primary screen, cell-based, PC12, CRE-LacZ reporter, unstimulated (AID 1145); details: no forskolin, luminescence, 4.5 h, higher = more signal, called active from +8 up or from −8 down
[5] = CREB reporter modulators under forskolin, primary screen, cell-based, PC12, CRE-LacZ reporter, forskolin-stimulated (AID 1146); details: luminescence, 4.5 h, higher = more signal, called active from +8 up or from −8 down;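 further: PC12 cells with 6xCRE LacZ reporter stimulated by forskolin 10 µM; beta-galactosidase reporter signal reflecting CREB driven transcription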
[6] = target: Streptavidin (Streptomyces avidinii) (UniProt P22629); assay: streptavidin binders on small-molecule microarray, primary screen, artefact control for SMM compound annotation, biophysical, 635/667 nm fluorescence (AID 1147); details: streptavidin binding, higher = more signal;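 further: signal reflects streptavidin binding to arrayed compounds as a control protein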
Sequence of Streptavidin (Streptomyces avidinii) (P22629 whole entry, looked up): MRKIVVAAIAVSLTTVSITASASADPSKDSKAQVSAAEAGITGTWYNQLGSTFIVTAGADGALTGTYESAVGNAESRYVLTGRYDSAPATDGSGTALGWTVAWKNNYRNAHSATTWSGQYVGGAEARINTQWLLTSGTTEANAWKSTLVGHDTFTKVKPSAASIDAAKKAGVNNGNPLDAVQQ

[7] = small-molecule binders of probe aInhba, primary screen, biochemical, small-molecule microarray, 635/667 nm fluorescence (AID 1148); details: higher = more signal;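 further: score merges 667nm spot fluorescence with signal-to-noise for antibody binding to printed compounds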
[8] = target: Torsin-1A (Homo sapiens) (UniProt O14656); assay: torsin A binders from cell lysate, primary screen, small-molecule microarray, wild-type, 635/667 nm (AID 1149); details: COS7 hTOR1A-WT lysate, 635 nm fluorescence, higher = more signal
Sequence of Torsin-1A (Homo sapiens) (O14656 whole entry, looked up): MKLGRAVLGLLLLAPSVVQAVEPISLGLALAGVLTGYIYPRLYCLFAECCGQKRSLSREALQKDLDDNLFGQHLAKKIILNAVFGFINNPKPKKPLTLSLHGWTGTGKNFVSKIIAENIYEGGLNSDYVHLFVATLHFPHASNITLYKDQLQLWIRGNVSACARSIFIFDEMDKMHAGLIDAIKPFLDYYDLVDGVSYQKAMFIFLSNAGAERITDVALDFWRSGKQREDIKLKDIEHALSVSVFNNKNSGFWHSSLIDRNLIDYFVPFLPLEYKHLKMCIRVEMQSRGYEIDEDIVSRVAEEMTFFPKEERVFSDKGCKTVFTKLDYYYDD

[9] = target: Torsin-1A (Homo sapiens) (UniProt O14656); assay: small-molecule binders of mutant TOR1A in lysate, primary screen, cell lysate, small-molecule microarray, COS7 lysate, 635/667 nm fluorescence (AID 1150); details: COS7 hTOR1A mutant lysate, 635 nm fluorescence, higher = more signal;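 further: score pools 667 nm emission and signal to noise measuring lysate protein binding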
[10] = test system: Sonic hedgehog protein (Shh); assay: small-molecule binders of Shh protein, primary screen, biochemical, small-molecule microarray, 635/667 nm fluorescence (AID 1151); details: small-molecule microarray binding, 635 nm fluorescence; higher = more signal;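 further: Shh protein binding to compounds spotted on small-molecule microarray slides; score combines spot fluorescence intensity with signal-to-noise across triplicate slides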
[11] = E. coli DRC41 culture turbidity changes, primary screen, E. coli filamentation inducer project, strain DRC41, OD650, 48 h (AID 1152);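 further: E. coli MC1000 strain DRC41 lacking acrAB efflux pump and sulA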; details: E. coli DRC41 (acrAB sulA), higher = more signal, called active from +8 up or from −8 down
[12] = small-molecule binders of probe aLefty1, primary screen, biochemical, small-molecule microarray, 635/667 nm fluorescence (AID 1153); details: higher = more signal;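 further: score merges spot fluorescence with signal-to-noise ratio from the scanned slide images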
[13] = PSAC antagonists in infected red cells, primary screen, cell-based, P. falciparum Indochina, OD700, 1 h (AID 1154); details: P. falciparum Indochina infected RBC osmotic lysis, higher = more signal, called active from +8 up or from −8 down
[14] = PSAC antagonists in infected red cells, primary screen, cell-based, P. falciparum Indochina, OD700, 2 h (AID 1155);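 further: lysis reports solute entry through the parasite surface anion channel PSAC; channel blockers reduce lysis of infected cells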; details: P. falciparum Indochina infected erythrocytes, osmotic lysis OD700; higher = more signal, called active from +8 up or from −8 down
[15] = osmotic lysis modulators in infected erythrocytes, primary screen, PSAC antagonist project, cell-based, P. falciparum Indochina, OD700, 3 h (AID 1156); details: higher = more signal, called active from +8 up or from −8 down
[16] = PSAC antagonists in infected red cells, primary screen, cell-based, P. falciparum Indochina, OD700, 18 h (AID 1157); details: P. falciparum Indochina infected erythrocytes, osmotic lysis OD700, 18 h; higher = more signal, called active from +8 up or from −8 down
[17] = modulators of S6 phosphorylation in cells, primary screen, cell-based, A549, cytoblot, luminescence, serum-stimulated (AID 1158); details: A549 phospho-S6 cytoblot, 5 h, higher = more signal;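 further: serum-stimulated A549 lung adenocarcinoma cells; signal is phosphorylated S6 detected by cytoblot immunostaining with HRP secondary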
[18] = target: NADPH oxidase 2 (Homo sapiens) (UniProt P04839); assay: NOX2-dependent H2O2 signal modulators, primary screen, NOX inhibitor project, cell-based, HEK293-NOX2, PMA-stimulated, Amplex Red fluorescence (AID 1159); details: 45 min, higher = more signal, called active from +8 up or from −8 down; further: test concentration not given here
Sequence of NADPH oxidase 2 (Homo sapiens) (P04839 whole entry, looked up): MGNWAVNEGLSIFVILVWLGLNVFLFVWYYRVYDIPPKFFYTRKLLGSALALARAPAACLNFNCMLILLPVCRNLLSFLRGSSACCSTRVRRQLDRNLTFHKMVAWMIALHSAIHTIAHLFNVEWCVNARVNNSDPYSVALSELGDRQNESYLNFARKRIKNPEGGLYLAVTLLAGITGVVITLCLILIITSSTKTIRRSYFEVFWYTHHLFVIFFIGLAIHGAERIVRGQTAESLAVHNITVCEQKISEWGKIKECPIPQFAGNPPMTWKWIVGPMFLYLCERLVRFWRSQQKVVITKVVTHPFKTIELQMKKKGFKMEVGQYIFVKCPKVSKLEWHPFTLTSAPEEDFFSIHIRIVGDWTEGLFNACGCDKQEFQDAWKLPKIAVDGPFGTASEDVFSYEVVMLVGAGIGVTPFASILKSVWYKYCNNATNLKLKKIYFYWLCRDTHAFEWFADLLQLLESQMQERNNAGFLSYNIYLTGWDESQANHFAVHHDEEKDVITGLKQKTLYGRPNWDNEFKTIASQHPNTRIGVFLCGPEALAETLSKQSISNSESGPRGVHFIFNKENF

[19] = target: NADPH oxidase 4 (Homo sapiens) (UniProt Q9NPH5); assay: NOX4-dependent H2O2 signal modulators, primary screen, NOX inhibitor project, cell-based, HEK293-NOX4, tetracycline-induced, Amplex Red fluorescence (AID 1160); details: 45 min, higher = more signal, called active from +8 up or from −8 down
Sequence of NADPH oxidase 4 (Homo sapiens) (Q9NPH5 whole entry, looked up): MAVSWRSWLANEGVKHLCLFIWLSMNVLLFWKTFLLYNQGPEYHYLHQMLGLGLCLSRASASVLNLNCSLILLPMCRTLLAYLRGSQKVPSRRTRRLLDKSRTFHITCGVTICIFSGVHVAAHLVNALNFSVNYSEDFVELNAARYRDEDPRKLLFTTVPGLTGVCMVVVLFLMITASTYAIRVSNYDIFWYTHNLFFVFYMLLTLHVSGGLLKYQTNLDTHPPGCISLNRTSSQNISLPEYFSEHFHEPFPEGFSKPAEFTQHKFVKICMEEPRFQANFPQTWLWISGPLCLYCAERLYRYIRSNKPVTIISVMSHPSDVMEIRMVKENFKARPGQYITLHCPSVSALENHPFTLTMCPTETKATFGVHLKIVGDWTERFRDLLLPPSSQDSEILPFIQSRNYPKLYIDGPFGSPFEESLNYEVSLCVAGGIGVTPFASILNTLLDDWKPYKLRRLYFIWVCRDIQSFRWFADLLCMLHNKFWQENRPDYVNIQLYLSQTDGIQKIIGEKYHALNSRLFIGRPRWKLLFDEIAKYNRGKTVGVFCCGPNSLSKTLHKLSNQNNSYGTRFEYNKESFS

[20] = target: NADPH oxidase 5 (Homo sapiens) (UniProt Q96PH1); assay: NOX5-dependent H2O2 signal modulators, primary screen, NOX inhibitor project, cell-based, HEK293-NOX5, Amplex Red fluorescence (AID 1161); details: HEK293-NOX5, ionomycin, 45 min, higher = more signal
Sequence of NADPH oxidase 5 (Homo sapiens) (Q96PH1 whole entry, looked up): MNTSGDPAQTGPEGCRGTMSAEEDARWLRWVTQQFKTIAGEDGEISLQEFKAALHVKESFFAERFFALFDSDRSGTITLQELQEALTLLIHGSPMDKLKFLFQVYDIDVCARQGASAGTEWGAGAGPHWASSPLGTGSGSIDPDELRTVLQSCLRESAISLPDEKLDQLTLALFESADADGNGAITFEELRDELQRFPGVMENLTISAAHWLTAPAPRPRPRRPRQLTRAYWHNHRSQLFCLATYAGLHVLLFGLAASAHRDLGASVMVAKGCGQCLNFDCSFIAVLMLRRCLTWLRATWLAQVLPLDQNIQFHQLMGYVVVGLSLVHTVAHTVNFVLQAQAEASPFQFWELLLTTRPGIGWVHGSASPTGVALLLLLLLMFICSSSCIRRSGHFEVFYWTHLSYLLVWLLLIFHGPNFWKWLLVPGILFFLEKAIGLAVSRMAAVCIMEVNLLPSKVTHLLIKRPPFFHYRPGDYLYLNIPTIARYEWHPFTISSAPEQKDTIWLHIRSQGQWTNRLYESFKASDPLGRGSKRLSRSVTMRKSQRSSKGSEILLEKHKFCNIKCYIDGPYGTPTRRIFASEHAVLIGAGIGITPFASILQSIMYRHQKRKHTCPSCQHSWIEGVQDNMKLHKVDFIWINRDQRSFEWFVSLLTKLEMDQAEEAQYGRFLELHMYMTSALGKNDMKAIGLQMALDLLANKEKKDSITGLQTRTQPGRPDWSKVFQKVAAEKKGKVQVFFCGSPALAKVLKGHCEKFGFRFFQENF

With `CCCCC(=C=CC[C@@H](O)c1ccc(CO)o1)CCO` the composite z-score [1] was 0.136, the z-score [2] was -0.0181 (inactive) and the z-score [3] was -0.748 (inactive). The z-score [4] was 2.69 (inactive), the z-score [5] was -1.19 (inactive) and the composite z-score [6] was -0.419. For the same compound, the composite z-score [7] was 0.185, the composite z-score [8] was 0.867 and the composite z-score [9] was 0.359. The composite z-score [10] was 1.37, the z-score [11] was 0.702 (inactive) and the composite z-score [12] was 0.459. The z-score [13] was 2.3 (inactive), the z-score [14] was 0.631 (inactive) and the z-score [15] was 0.399 (inactive). For the same compound, the z-score [16] was 0.208 (inactive), the z-score [17] was 0.126 and the z-score [18] was 2.35 (inactive). The z-score [19] was 1.49 (inactive) and the z-score [20] was 1.3.

In the case of `O=C1OCC=C[C@H]2OC34C=CCN(CCN5CCOCC5)C(=O)[C@H]3N(CCO)C(=O)[C@@H]4[C@@H]12` (stereo not given in full), the composite z-score [1] is reported as -0.38, the z-score [2] is reported as -0.117 (inactive) and the z-score [3] is reported as 1.82 (inactive). For the same compound, the z-score [4] was 0.459 (inactive), the z-score [5] was 0.168 (inactive) and the composite z-score [6] was -0.175. It also gave a composite z-score [7] of -0.359, a composite z-score [8] of -0.618 and a composite z-score [9] of -0.61. The composite z-score [10] was 1.93, the z-score [11] was -0.738 (inactive) and the composite z-score [12] was -0.279. For the same compound, the z-score [13] was 0.418 (inactive), the z-score [14] was 0.009 (inactive) and the z-score [15] was -0.392 (inactive). For the same compound, the z-score [16] was 0.33 (inactive), the z-score [17] was -0.822 and the z-score [18] was 1.4 (inactive). The z-score [19] was 0.628 (inactive) and the z-score [20] was 1.72.

For `O=C(O)C1N=C(c2ccc(OCCCO)cc2)N(c2ccccc2)O1` (stereo not given), the composite z-score [1] was 0.222, the z-score [2] was -0.205 (inactive) and the z-score [3] was 1.3 (inactive). For the same compound, the z-score [4] was 0.101 (inactive), the z-score [5] was 1.16 (inactive) and the composite z-score [6] was 0.926. For the same compound, the composite z-score [7] was -0.166, the composite z-score [8] was 0.666 and the composite z-score [9] was 1.72. For the same compound, the composite z-score [10] was 0.287, the z-score [11] was 0.0785 (inactive) and the composite z-score [12] was 0.0245. For the same compound, the z-score [13] was 18.5 (active), the z-score [14] was 2.35 (inactive) and the z-score [15] was 0.874 (inactive). The z-score [16] was 0.497 (inactive), the z-score [17] was -0.284 and the z-score [18] was -2.6 (inactive). The z-score [19] was 0.0373 (inactive) and the z-score [20] was -0.638.

In the case of `C#CCOc1ccc(C[C@@H](C(=O)OC)N(CC#C)[C@@H](/C=C/C2CC2)[C@H](O)Cc2ccccc2)cc1`, the composite z-score [1] is reported as -0.589, the z-score [2] is reported as -2.59 (inactive) and the z-score [3] is reported as 0.803 (inactive). For the same compound, the z-score [4] was 14.9 (active), the z-score [5] was 1 (inactive) and the composite z-score [6] was -0.57. The composite z-score [7] was -0.183, the composite z-score [8] was -1.18 and the composite z-score [9] was -0.489. For the same compound, the composite z-score [10] was -0.34, the z-score [11] was -1.04 (inactive) and the composite z-score [12] was -0.101. The z-score [13] was 1.7 (inactive), the z-score [14] was 0.135 (inactive) and the z-score [15] was -0.173 (inactive). For the same compound, the z-score [16] was -0.111 (inactive), the z-score [17] was -0.138 and the z-score [18] was -0.0591 (inactive). For the same compound, the z-score [19] was 0.763 (inactive) and the z-score [20] was -0.732.

In the case of `N#Cc1ccc(C(O)C2C=CC3C(=O)N(c4ccccc4)C(=O)C3N2Nc2ccccc2F)cc1` (stereo not given), the composite z-score [1] is reported as 0.286, the z-score [2] is reported as -2.92 (inactive) and the z-score [3] is reported as -0.826 (inactive). For the same compound, the z-score [4] was -0.107 (inactive), the z-score [5] was -0.852 (inactive) and the composite z-score [6] was 0.0289. For the same compound, the composite z-score [7] was -0.0986, the composite z-score [8] was -0.291 and the composite z-score [9] was -0.301. For the same compound, the composite z-score [10] was -0.234, the z-score [11] was 0.55 (inactive) and the composite z-score [12] was 0.149. The z-score [13] was 3.98 (inactive), the z-score [14] was -0.245 (inactive) and the z-score [15] was -0.246 (inactive). For the same compound, the z-score [16] was -0.616 (inactive), the z-score [17] was 0.179 and the z-score [18] was -1.82 (inactive). The z-score [19] was -3.54 (inactive) and the z-score [20] was -2.02.

For `O=C1O[C@H](c2ccccc2)[C@H](c2ccccc2)N2[C@H]1[C@@H](C(=O)NC[C@H](O)c1ccccc1)[C@]1(C(=O)Nc3ccccc31)[C@H]2c1ccc(O)cc1`, the composite z-score [1] was 0.378, the z-score [2] was -1.1 (inactive) and the z-score [3] was -1.25 (inactive). The z-score [4] was -1.29 (inactive), the z-score [5] was -0.423 (inactive) and the composite z-score [6] was 0.287. It also gave a composite z-score [7] of -0.128, a composite z-score [8] of 0.643 and a composite z-score [9] of 0.506. For the same compound, the composite z-score [10] was 1.5, the z-score [11] was 0.281 (inactive) and the composite z-score [12] was 0.0191. For the same compound, the z-score [13] was 2.49 (inactive), the z-score [14] was 1.29 (inactive) and the z-score [15] was -0.214 (inactive). For the same compound, the z-score [16] was 1.29 (inactive), the z-score [17] was -0.482 and the z-score [18] was -0.0983 (inactive). For the same compound, the z-score [19] was -0.705 (inactive) and the z-score [20] was 0.152.

With `CC(C)(C)OC(=O)CC[C@]1(C(=O)NCCN2CCOCC2)COC(c2ccc(OCCCO)cc2)=N1` the composite z-score [1] was 0.681, the z-score [2] was -0.102 (inactive) and the z-score [3] was -0.192 (inactive). The z-score [4] was 0.157 (inactive), the z-score [5] was -0.168 (inactive) and the composite z-score [6] was 0.344. The composite z-score [7] was 0.0227, the composite z-score [8] was 0.717 and the composite z-score [9] was 1.37. For the same compound, the composite z-score [10] was 0.998, the z-score [11] was 1.04 (inactive) and the composite z-score [12] was 0.319. The z-score [13] was 18.7 (active), the z-score [14] was 2.01 (inactive) and the z-score [15] was 0.0229 (inactive). The z-score [16] was 0.791 (inactive), the z-score [17] was -0.395 and the z-score [18] was -2.08 (inactive). For the same compound, the z-score [19] was 0.08 (inactive) and the z-score [20] was -0.137.

With `COCCOC(=O)N1C(=O)[C@@]2(c3cc(C#CCCO)ccc31)[C@H](c1ccc(O)cc1)N1[C@H](c3ccccc3)[C@H](c3ccccc3)OC(=O)[C@H]1[C@@H]2C(=O)N1CCN(c2ncccn2)CC1` the composite z-score [1] was 0.449, the z-score [2] was -1.97 (inactive) and the z-score [3] was -0.185 (inactive). For the same compound, the z-score [4] was -0.459 (inactive), the z-score [5] was 0.648 (inactive) and the composite z-score [6] was 0.842. For the same compound, the composite z-score [7] was 1.62, the composite z-score [8] was 0.852 and the composite z-score [9] was 0.606. The composite z-score [10] was 1.53, the z-score [11] was 0.209 (inactive) and the composite z-score [12] was 1.97. The z-score [13] was 1.65 (inactive), the z-score [14] was 0.0986 (inactive) and the z-score [15] was 0.599 (inactive). For the same compound, the z-score [16] was 0.235 (inactive), the z-score [17] was 0.078 and the z-score [18] was 1.11 (inactive). The z-score [19] was 0.682 (inactive) and the z-score [20] was 1.85.
